Experimental data taken from PubChem BioAssay (NCI).
The panel holds about 83,000 compounds, 20% with a hit somewhere; the sample as a whole holds those more often.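 How to read the values: 0–100, growth inhibition (40 = 60% inhibited); 0, no net growth; -100 to 0, cell death (-40 = 40% of starting cells died; -100 = all dead).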 Active and inactive are the calls of the source. Rule for the calls: active = growth percent below 10; inactive = the rest.

Test system: NCI-H226 lung
Test: NCI-60 one-dose screen, 48 h (100 = growth as untreated, 0 = no growth, -100 = all killed)
Conditions: 10 µM unless noted

Row | SMILES | growth
1 | NC(=O)n1c(=O)n(-c2cccc(C(F)(F)F)c2)c(=O)c2cc(-c3ccc(F)cc3F)ccc21 | 13.2% (inactive)
2 | Cn1c(SCC(=O)c2ccco2)nc2ccccc2c1=O | 79.5% (inactive)
3 | C=C(C)[C@@H]1CC[C@]2(C(=O)O)CC[C@]3(C)[C@H](CC[C@@H]4[C@@]5(C)C/C(=C/c6ccccn6)C(=O)C(C)(C)[C@@H]5CC[C@]43C)[C@@H]12 | 39.9% (inactive)
4 | CCc1cc2c(cc1Cl)nc1c(=O)[nH]c(=O)nc-1n2CCOCC(C)(C)C | 41.2% (inactive)
5 | O=C(Nc1ccc(N2CCOCC2)cc1)Nc1ccc2c(ccn2C(=O)c2cccc(F)c2)c1 | 41.4% (inactive)
6 | C#CCOc1cccc(-c2nc(N)nc(Nc3ccccc3SSc3ccccc3Nc3nc(N)nc(-c4cccc(OCC#C)c4)n3)n2)c1 | 1.74% (active)
7 | CN1CCN(Cc2ccc(NC(=O)c3cncc(C#Cc4cnc5ccc(OCCCS(C)(=O)=O)nn45)c3)cc2C(F)(F)F)CC1 | -60.1% (active)
8 | CNC(=O)c1cc(-n2ccc3cc(NC(=O)Nc4ccc(N5CCN(C)CC5)c(C(F)(F)F)c4)ccc32)ccn1 | 96.4% (inactive)
9 | Nc1cc(C(=O)N/N=C\c2ccc(OC(F)F)c(OC3CCCC3)c2)nn1CC(O)c1ccccc1 (stereo not given) | 92.7% (inactive)
10 | CNC(=O)Nc1ccc(Nc2cc(-c3ccc(-n4cccn4)cc3)[nH]n2)c(C)c1 | 104% (inactive)
11 | Cc1nc(/N=C(N)/N=C(\N)c2cccc(Br)c2)sc1C | 73.1% (inactive)
12 | Brc1cccc(-c2cc(-c3ccc4c(c3)OC=CO4)[nH]n2)c1 | 78% (inactive)
13 | Cc1ccc2c(n1)C(=O)C(Cl)=C(Nc1ccc(C)c(C)c1)C2=O | 36% (inactive)
14 | CN1CCN(Cc2ccc(NC(=O)c3cncc(C#Cc4cnc5ccc(N)nn45)c3)cc2C(F)(F)F)CC1 | 17.2% (inactive)
15 | O=C1[C@@H]2Cc3c([nH]c4ccccc34)[C@@H](c3ccc(Cl)cc3)N2C(=O)CN1C1CCN(Cc2ccccc2)CC1 | 72.5% (inactive)
16 | CN1CCN(c2ccc(C(=O)/C=C/c3cc(F)cc(C(F)(F)F)c3)cc2)CC1 | 61.8% (inactive)
17 | CCCc1cc2cc(-n3nc(CC)c4c3CC(C)(C)CC4=O)cc(NC3CCC(O)CC3)c2c(=O)[nH]1 (stereo not given) | 13.9% (inactive)
18 | O=C1[C@@H]2Cc3c([nH]c4ccccc34)[C@H](c3ccc(Br)cc3)N2C(=O)CN1C1CCN(Cc2c(Cl)cccc2Cl)CC1 | 85.8% (inactive)
19 | CC1(C)CC[C@]2(C(=O)NCCCCCCN(CCCN)CCCN)CC[C@]3(C)C(=CC[C@@H]4[C@@]5(C)CC[C@H](O)C(C)(C)[C@@H]5CC[C@]43C)[C@@H]2C1 | 100% (inactive)
20 | N#Cc1c(-c2cccs2)cc(-c2cnccn2)nc1SCC(=O)N/N=C/c1ccccc1 | 50.8% (inactive)

Row | SMILES | growth
21 | Cc1ccc(S(=O)(=O)NCCCNc2nccc(-c3[nH]c(-c4ccccc4)nc3-c3ccc(F)c(O)c3)n2)cc1 | 93.2% (inactive)
22 | COc1ccc2c(c1)c(-c1nc(N)nnc1-c1c[nH]c3ccccc13)cn2C | 37.6% (inactive)
23 | COC(=O)c1ccc(NC2=C(Cl)C(=O)c3nc(C)ccc3C2=O)cc1 | 81.3% (inactive)
24 | N#Cc1c(-c2cccs2)cc(-c2cnccn2)nc1SCC(=O)N/N=C/c1ccncc1 | 104% (inactive)
25 | Cc1ccc2c(n1)C(=O)C(Cl)=C(Nc1cccc(C(F)(F)F)c1)C2=O | 73.3% (inactive)
26 | C#CCN(C)CCCOc1ccc(NCc2ccc(/C=C/C(=O)NO)cc2)cc1Cl | -11.7% (active)
27 | CC1=C(SCC(=O)OCCCCCC(C)C)C(=O)c2ccccc2C1=O | 93.8% (inactive)
28 | Cc1ccc2c(n1)C(=O)C(Cl)=C(Nc1ccc(C#N)cc1)C2=O | 98.3% (inactive)
29 | COc1cccc(N2CCN(C3=C(Cl)C(=O)c4ncccc4C3=O)CC2)c1 | 94.7% (inactive)
30 | Clc1ccc2[nH]cc(-c3cncn3CCc3ccc4c(c3)OCO4)c2c1 | 56.8% (inactive)
31 | CN1CCN(c2ccc(Nc3nc(NCCNS(=O)(=O)c4ccc5ccccc5c4)c4sccc4n3)cc2)CC1 | 98.4% (inactive)
32 | Cc1[nH]c(C(=O)Nc2ccc(C(=O)NCC3CCNCC3)cc2OC(C)C)c(Cl)c1Cl | 83.6% (inactive)
33 | Nc1ncc(-c2ccc3ncnc(NCc4ccccc4)c3c2)cn1 | 33.9% (inactive)
34 | O=C(NNc1nc2cc(F)cc(F)c2n2cccc12)c1cccnn1 | -3.91% (active)
35 | CCCc1[nH]c(-c2cc(N)ccc2Cl)c2c1C(=O)CCCC2 | 98.1% (inactive)
36 | O=C(CSc1nnc(-c2ccc(Cl)cc2)n1-c1ccccc1)Nc1ccccc1Cl | 48.7% (inactive)
37 | CN(C)S(=O)(=O)c1ccc(-c2nc(C(Cl)Cl)nc3cc(-c4ccc(F)cc4)nn23)cc1 | 45.4% (inactive)
38 | C1=CC(c2nn3c(-c4ccccc4)nnc3s2)=Cc2ccccc2O1 | 31.7% (inactive)
39 | COc1ccccc1N1CCN(C2=C(Cl)C(=O)c3ncccc3C2=O)CC1 | 91% (inactive)
40 | O=C(COc1ccc(/C=C2\C(=O)Nc3ccc(F)cc32)cc1)Nc1ccccc1 | 96.6% (inactive)
